Among the test systems are T-47D breast; BT-549 breast; SW-620 colon; MCF7 breast; HCT-116 colon; HCC-2998 colon; KM12 colon; MDA-MB-435 melanoma.
Holding throughout (assay): NCI-60 one-dose screen, 48 h (100 = growth as untreated, 0 = no growth, -100 = all killed)
What all share (conditions): 10 µM unless noted

Molecules are shown by their SMILES. The panel holds about 83,000 compounds, 20% with a hit somewhere; the sample as a whole holds those more often.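 Values shown are percent growth following 48 h exposure of cells in 96-well plates to a single concentration of compound; below 10 was considered active.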 Unmarked numbers belong to inactive results. Active and inactive are the calls of the source.

Take `CCNCCNc1cc(-c2ccc(C(=O)OC)cc2)c(C#N)c2nc3ccccc3n12`: the growth in the assay on T-47D breast was 18.6%; in the assay on BT-549 breast, 68.2%; with SW-620 colon, 2.26% (active); in the assay on MCF7 breast, 53.8%; in the assay on HCT-116 colon, -19.5% (active); in the assay with HCC-2998 colon, 49%. Besides, the growth with KM12 colon was 50.8%.
Turning to `COc1ccc(-n2nnc(C(=O)NCCc3c[nH]c4ccc(F)cc34)c2C)cc1`, the growth with T-47D breast is 89.3%; in the assay with BT-549 breast, 103%; in the assay on SW-620 colon, 101%; with MCF7 breast, 95.7%; in the assay on HCT-116 colon it was 93.5%; in the assay on HCC-2998 colon it was 106%. Further, in the assay with KM12 colon, the growth is 103%.
For `Cc1cc(C)on1`, the growth was 94.4% in the assay on T-47D breast; 99.5% with MDA-MB-435 melanoma; 110% with SW-620 colon; 96.6% with MCF7 breast; 110% with HCT-116 colon; 94.5% in the assay with HCC-2998 colon.
As for `CCCCNC(=O)c1cc(NCc2cc(O)ccc2O)ccc1O`, the growth in the assay with T-47D breast is 58.1%; in the assay on BT-549 breast it was 46.1%; in the assay with SW-620 colon, 110%; in the assay with MCF7 breast, 67.7%; in the assay on HCT-116 colon, 86.2%; with HCC-2998 colon it was 96.4%. Also, in the assay with KM12 colon, the growth was 78.4%.
Consider `CSc1nc2sc3cc(Cl)ccc3n2c(=N)c1C#N`, for which the growth with T-47D breast is 70%; in the assay on MDA-MB-435 melanoma, 96.9%; in the assay on SW-620 colon, 71.7%; in the assay on MCF7 breast, 49%; with HCT-116 colon it was 92.9%; with HCC-2998 colon, 86.8%. Also, the growth in the assay on KM12 colon is 19.8%.
`CCOC(=O)c1c2c(c(C)n1C)-c1nn(Cc3ccc(OC)cc3)cc1CC2`: the growth in the assay with T-47D breast is 64.4%; with BT-549 breast, 271%; with SW-620 colon, 96.9%; in the assay with HCT-116 colon it was 84.4%; with HCC-2998 colon, 109%; in the assay on KM12 colon, 92.4%.
As for `O=C(CCl)N1c2cccc3cccc(c23)N(C(=O)CCl)C1c1cn(-c2ccccc2)nc1-c1cccc([N+](=O)[O-])c1`, the growth in the assay with T-47D breast is 87.7%; with BT-549 breast, 98.5%; in the assay with SW-620 colon, 35.4%; in the assay with MCF7 breast it was 51.6%; in the assay with HCT-116 colon it was 37.3%; in the assay on HCC-2998 colon, 104%. For the same molecule, in the assay on KM12 colon, the growth was 101%.
With `CCOC(=O)c1c(C)nc2c(c1N)/C(=C/c1cc(OC)c(OC)c(OC)c1)C(=O)N2c1ccc(OC)cc1`, the growth in the assay on T-47D breast was 73.2%; in the assay on BT-549 breast, 46.7%; in the assay with SW-620 colon, 30.9%; in the assay with MCF7 breast it was 14.6%; in the assay with HCT-116 colon it was -0.0724% (active); with KM12 colon, 43.7%.
Turning to `N#Cc1c(Oc2ccc([N+](=O)[O-])cc2)nc2sc3cc(Cl)ccc3n2c1=N`, the growth with T-47D breast is 60.2%; in the assay on MDA-MB-435 melanoma it was 111%; in the assay with SW-620 colon it was 93.1%; in the assay with MCF7 breast, 61.8%; in the assay with HCT-116 colon it was 105%; in the assay with HCC-2998 colon it was 117%. The growth in the assay with KM12 colon is 47.7%.
Consider `N#Cc1cnn2c(-c3ccc(Cl)cc3)nc(NC3CC3)nc12`, for which the growth in the assay with T-47D breast was 82.4%; in the assay with BT-549 breast it was 94.2%; with SW-620 colon, 103%; in the assay on MCF7 breast, 78%; in the assay with HCT-116 colon it was 93.8%; in the assay with HCC-2998 colon, 101%. Further, the growth in the assay on KM12 colon is 98.2%.
With `CCNCCNc1cc(-c2ccc(C#N)cc2)c(C#N)c2nc3ccccc3n12`, the growth is 37.5% in the assay on T-47D breast; 40.4% in the assay on BT-549 breast; -30.2% (active) in the assay on SW-620 colon; 57.8% in the assay with MCF7 breast; -27.2% (active) in the assay on HCT-116 colon; 41% in the assay on HCC-2998 colon. Further, the growth with KM12 colon is 29%.
`CCCCCCCC/C=C\CCCCCCCC(=O)Oc1cccc2cccnc12`: the growth is 54.6% with T-47D breast; 65.6% in the assay on BT-549 breast; 59.4% with SW-620 colon; 89.4% in the assay with MCF7 breast; 32.2% in the assay on HCT-116 colon; 106% in the assay on HCC-2998 colon. The growth in the assay on KM12 colon is 104%.
With `COc1ccc(-c2nc3sccn3c2/C=C/C(=O)c2c[nH]c3ccccc23)cc1`, the growth in the assay on T-47D breast is 56.1%; with BT-549 breast it was 59.1%; in the assay with SW-620 colon, 100%; in the assay on MCF7 breast, 69.8%; with HCT-116 colon, 69.5%; in the assay with HCC-2998 colon, 67.4%. For the same molecule, the growth in the assay with KM12 colon was 76.8%.
As to `Cl.Fc1c[c-]c(-c2ccccn2)c(F)c1.[Pt].c1ccc(P(c2ccccc2)C([PH+](c2ccccc2)c2ccccc2)[PH+](c2ccccc2)c2ccccc2)cc1`, the growth in the assay on T-47D breast was 27.7%; in the assay on BT-549 breast, 26.6%; in the assay on SW-620 colon, 14.7%; with MCF7 breast, 4.74% (active); with HCT-116 colon it was 8.7% (active); with HCC-2998 colon, 24.6%. Also, the growth in the assay on KM12 colon was 11.4%.
Consider `CCOc1ccc(S(=O)(=O)c2ccc(C)cc2)c2c1no[n+]2[O-]`, for which the growth in the assay with T-47D breast is 56.4%; with MDA-MB-435 melanoma, 91.4%; in the assay with SW-620 colon, 100%; in the assay on MCF7 breast, 83.1%; in the assay on HCT-116 colon, 80.4%; in the assay with HCC-2998 colon, 100%. The growth in the assay with KM12 colon was 93.6%.
As to `COC(=O)CNC(=O)C(=O)c1c(O)c(O)c(C(C)C)c2cc(C)c(-c3c(C)cc4c(C(C)C)c(O)c(O)c(C(=O)C(=O)NCC(=O)OC)c4c3O)c(O)c12`, the growth is 16% in the assay with T-47D breast; 30.2% with BT-549 breast; 16% with SW-620 colon; 18% in the assay on MCF7 breast; 11% in the assay on HCT-116 colon; 33.8% in the assay with HCC-2998 colon. Moreover, in the assay on KM12 colon, the growth was 16.1%.
For `COc1ccc(N=c2nc3sc4cc(Cl)ccc4n3c(N)c2C#N)cc1`, the growth in the assay with T-47D breast was 73.7%; in the assay on MDA-MB-435 melanoma, 99.6%; with SW-620 colon, 81.1%; in the assay on MCF7 breast, 61.2%; with HCT-116 colon, 93.7%; in the assay on HCC-2998 colon, 95.5%. The growth with KM12 colon is 24.7%.

Values taken from PubChem BioAssay (NCI).
